The record followed here is PubChem BioAssay (Tox21).

“And” between values parts separate entries of the source, which are not always exact repeats. Identical values can stand only once. A number with no mark means an inactive call. Results filed as inconclusive are left out. Entries that show only a call come without a potency. The source made the active and inactive calls. Unless noted, the call rests on the fitted dose curve; in most records, active means well fitted curve in the direction sought with a large enough effect in the repeat runs; inconclusive means weak or mixed curves; inactive means no such curve, though single readings can be large; an effect the other way counts as inactive or inconclusive.

The first assay is described as follows: qHTS assay to identify small molecule agonists of H2AX - cell viability counter screen (AID 1224847; calls by dose curve; further: nearly all actives have a fitted effect of over 30% in size; further: potency means the concentration at half of the fitted maximal effect). As to conditions: CHO-K1 viability, CellTiter-Glo luminescence, 3 h; series mostly up to 154 µM. The method, boiled down:
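CHO-K1 wt, 1000 cells/well, o/n 37C; cpds 15 conc, 3 h 37C, 0.76% DMSO; CellTiter-Glo, 30 min RT, luminescence.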
(Quantitative high-throughput screening tests each substance at several concentrations.)
Take `CC1CN1` (stereo unspecified): the Potency result is “inactive”.

Consider `CC(=O)[O][Sn]([c]1ccccc1)([c]1ccccc1)[c]1ccccc1`, for which the Potency was 142 nM (active). Same read-out and setting: the result for `O.O.O.O.O.O.O.O=S(=O)([O-])[O-].[Co+2]` reads “inactive”.

Regarding `O=[N+]([O-])C(Br)Br`, the Potency entry is “inactive”. The same measure, in the same setting: the result for `CCCCCCC[CH2][Sn]([Cl])([Cl])[CH2]CCCCCCC` reads “inactive”; that for `S=C=NCCc1ccccc1`, “inactive”; that for `CCCCCCCc1ccc(O)cc1`, 50500 nM (active). Same read-out and setting: the result for `COC(=O)N(OC)c1ccccc1COc1ccn(-c2ccc(Cl)cc2)n1` reads 1270 nM (active); that for `CO/N=C(/C1=NOCCO1)c1ccccc1Oc1ncnc(Oc2ccccc2Cl)c1F`, 12700 nM (active); that for `CN1CCc2cc3c(cc2C1O)OCO3` (stereo unspecified), “inactive”. As to `ClC(Cl)C(Cl)(Cl)Cl`, the Potency entry was “inactive”.

Another assay is described as follows: qHTS assay to identify small molecule antagonists of the estrogen related receptor (ERR) signaling pathway from Tox21 library (AID 1224848). Further: nearly all actives have a fitted effect of over 50% in size. Further: potency means the concentration at half of the fitted maximal effect. The following applies: ERR reporter cell line, luciferase antagonist mode, 18 h; series mostly up to 92.4 µM. Summed up: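 Compounds dissolved in DMSO are pin-transferred onto ERR reporter cells (2,000 per well) that have settled for 6 h at 37 C. Plates then incubate 18 h at 37 C before ONE-Glo luciferase reagent and a luminescence read 30 min later.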
For the compound `CCC[CH2][Sn]([CH2]CCC)([O]C(C)=O)[O]C(C)=O`, the Potency is 61.7 nM (active). The same measure, in the same setting: next, `[F][Sn]([c]1ccccc1)([c]1ccccc1)[c]1ccccc1`: 545 nM (active). `Nc1nc(N)c(N)c(N)n1`: the Potency entry was “inactive”.

In the case of `CCC(C)Nc1c([N+](=O)[O-])cc(C(C)(C)C)cc1[N+](=O)[O-]` (stereo unspecified), the Potency entry was “inactive”.

With `C[C@H]1[C@H](c2ccc(Cl)cc2)SC(=O)N1C(=O)NC1CCCCC1`, the Potency was 30600 nM (active).

For `Oc1ccc2[nH]cc(CCCCN3CC=C(c4ccccc4)CC3)c2c1`, the Potency is 29800 nM (active).

Regarding `O=[N+]([O-])C(Br)Br`, the Potency result is “inactive”. Still for that read-out and setting: next, `COC(=O)N(OC)c1ccccc1COc1ccn(-c2ccc(Cl)cc2)n1`: 137 nM (active); `O=[N+]([O-])c1ccc(Cl)c(Cl)c1Cl`: “inactive”.

The nature of another assay: qHTS assay to identify small molecule agonists of the estrogen related receptor (ERR) signaling pathway from Tox21 library (AID 1224849; calls by dose curve; further: nearly all actives have a fitted effect of over 15% in size). The following applies: ERR reporter cell line, ONE-Glo luciferase, 18 h; at 92.4 µM (top of the series) unless noted. The method, boiled down: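 Quantitative HTS in agonist format: NTP ERR cell line, compounds transferred in DMSO after 6 h plating, 18 h incubation at 37 C, ONE-Glo luminescence endpoint.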
Turning to `CCC[CH2][Sn]([CH2]CCC)([O]C(C)=O)[O]C(C)=O`, the activity change, positive = activation was -79.9%. For the compound `[F][Sn]([c]1ccccc1)([c]1ccccc1)[c]1ccccc1`, the activity change, positive = activation was -81.3%. Still for that read-out and setting: the result for `CNC(=O)/C=C(\C)OP(=O)(OC)OC` reads -0.497%. Still for that read-out and setting: next, `Nc1nc(N)c(N)c(N)n1`: 0.198%; `Nc1ccccc1-c1ccccc1`: -40.4%.

On to `CCC(C)Nc1c([N+](=O)[O-])cc(C(C)(C)C)cc1[N+](=O)[O-]` (stereo unspecified), for which the activity change, positive = activation is 11.9%.

Take `C[C@H]1[C@H](c2ccc(Cl)cc2)SC(=O)N1C(=O)NC1CCCCC1`: the activity change, positive = activation is -41.4%.

For the compound `CC(C)(C)c1ccc(OP(=O)(Oc2ccccc2)Oc2ccccc2)cc1`, the activity change, positive = activation is -31.3%. Same read-out and setting: next, `Clc1ccc(C(c2ccc(Cl)cc2)C(Cl)Cl)cc1`: -36.3% and -43.8%; `Oc1cccc(Cl)c1Cl`: -30.2%; `Cc1c([N+](=O)[O-])c(C)c([N+](=O)[O-])c(C(C)(C)C)c1[N+](=O)[O-]`: -4.01%. On the same count and under the same terms, the result for `CCC(OC(C)=O)C(CC(C)NC)(c1ccccc1)c1ccccc1` (stereo unspecified) reads -58.4%. Same read-out and setting: next, `Nc1ccc(N=Nc2ccccc2)cc1`: 69.2% (active); `Oc1ccc2[nH]cc(CCCCN3CC=C(c4ccccc4)CC3)c2c1`: -32.1% [at 42.5 µM]. Consider `CC(=O)[O][Sn]([c]1ccccc1)([c]1ccccc1)[c]1ccccc1`, for which the activity change, positive = activation was -74%. Consider `CC(C)N(C(=O)CCl)c1ccccc1`, for which the activity change, positive = activation was -77.7% and -74.7%. With `O=[N+]([O-])C(Br)Br`, the activity change, positive = activation is 5.44%. Still for that read-out and setting: next, `CCCCCCC[CH2][Sn]([Cl])([Cl])[CH2]CCCCCCC`: -59.9%. On the same count and under the same terms, next, `Cc1c([N+](=O)[O-])cc2c(c1[N+](=O)[O-])C(C)(C)CC2(C)C`: -30.3%; `COC(=O)N(OC)c1ccccc1COc1ccn(-c2ccc(Cl)cc2)n1`: -52.1%; `O=[N+]([O-])c1ccc(Cl)c(Cl)c1Cl`: -11%. For `CN1CCc2cc3c(cc2C1O)OCO3` (stereo unspecified), the activity change, positive = activation is 0.659%.

A further assay is described as follows: qHTS RealTime-Glo MT Cell Viability Assay in HepG2 cells - 24 hour (AID 1224867). Further: nearly all actives have a fitted effect of over 50% in size. Further: potency means the concentration at half of the fitted maximal effect. As to conditions: RealTime-Glo luminescence; series mostly up to 76.8 µM. The method, boiled down:
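HepG2 suspension premixed with RealTime-Glo reagents is plated at 600 cells per well and left 5 h at 37 C/5% CO2. Compounds in DMSO then go in, and bioluminescence reflecting viable cell number is recorded over 40 h.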
As to `CCC[CH2][Sn]([CH2]CCC)([O]C(C)=O)[O]C(C)=O`, the Potency was 278 nM (active). On the same count and under the same terms, the result for `[F][Sn]([c]1ccccc1)([c]1ccccc1)[c]1ccccc1` reads 436 nM (active); that for `CC(=O)[O-].CC(=O)[O-].O.O.[Zn+2]`, “inactive”. Take `CO/N=C(\C(=O)OC)c1ccccc1CO/N=C(\C)c1cccc(C(F)(F)F)c1`: the Potency entry is “inactive”.

For `CNC(=O)/C=C(\C)OP(=O)(OC)OC`, the Potency entry was “inactive”. On the same count and under the same terms, next, `Nc1nc(N)c(N)c(N)n1`: “inactive”. Still for that read-out and setting: next, `Nc1ccccc1-c1ccccc1`: “inactive”; `O=S(=O)(NS(=O)(=O)C(F)(F)F)C(F)(F)F`: “inactive”; `O=C(NC(=O)c1ccccc1Cl)Nc1ccc(OC(F)(F)F)cc1`: “inactive”. The same measure, in the same setting: next, `CCC(C)Nc1c([N+](=O)[O-])cc(C(C)(C)C)cc1[N+](=O)[O-]` (stereo unspecified): “inactive”; `O=C(N[C@H]1N=C(c2ccccc2F)c2cccc3c2N(CC3)C1=O)c1cc2ccccc2[nH]1`: “inactive”; `c1ccc2nc(N3CCNCC3)ccc2c1`: “inactive”.

Turning to `C[C@H]1[C@H](c2ccc(Cl)cc2)SC(=O)N1C(=O)NC1CCCCC1`, the Potency entry is “inactive”. Same read-out and setting: next, `CC(C)(C)c1ccc(OP(=O)(Oc2ccccc2)Oc2ccccc2)cc1`: “inactive”; `Clc1ccc(C(c2ccc(Cl)cc2)C(Cl)Cl)cc1`: “inactive”. The same measure, in the same setting: next, `CC1=C2C[C@H]3[C@@H](CC=C4C[C@@H](O)CC[C@@]43C)[C@@H]2CC[C@]12O[C@@H]1C[C@H](C)CN[C@H]1[C@H]2C`: “inactive”; `Oc1cccc(Cl)c1Cl`: “inactive”.

Consider `Cc1c([N+](=O)[O-])c(C)c([N+](=O)[O-])c(C(C)(C)C)c1[N+](=O)[O-]`, for which the Potency entry is “inactive”. On the same count and under the same terms, next, `CCOC(=O)Cc1ccccc1`: “inactive”. Still for that read-out and setting: the result for `CCC(OC(C)=O)C(CC(C)NC)(c1ccccc1)c1ccccc1` (stereo unspecified) reads 62200 nM (active); that for `CCC(C)c1cccc(C(C)CC)c1O` (stereo unspecified), “inactive”; that for `Nc1ccc(N=Nc2ccccc2)cc1`, “inactive”. Still for that read-out and setting: the result for `Oc1ccc2[nH]cc(CCCCN3CC=C(c4ccccc4)CC3)c2c1` reads “inactive”; that for `CC1CN1` (stereo unspecified), “inactive”; that for `C[C@]12CC[C@H]3[C@@H](CCC4=CC(=O)CC[C@@H]43)[C@@H]1CC[C@@H]2OC(=O)CCc1ccco1`, “inactive”. Consider `O.O.O.O.O.O.O.O=S(=O)([O-])[O-].[Co+2]`, for which the Potency result is “inactive”.

`O=[N+]([O-])C(Br)Br`: the Potency entry is “inactive”. The same measure, in the same setting: the result for `CCCCCCC[CH2][Sn]([Cl])([Cl])[CH2]CCCCCCC` reads “inactive”; that for `Cc1c([N+](=O)[O-])cc2c(c1[N+](=O)[O-])C(C)(C)CC2(C)C`, “inactive”; that for `COP(=S)(NC(C)C)Oc1ccc(C)cc1[N+](=O)[O-]` (stereo unspecified), “inactive”. The same measure, in the same setting: next, `COC(=O)N(OC)c1ccccc1COc1ccn(-c2ccc(Cl)cc2)n1`: “inactive”; `O=[N+]([O-])c1ccc(Cl)c(Cl)c1Cl`: “inactive”; `CN1CCc2cc3c(cc2C1O)OCO3` (stereo unspecified): “inactive”.

Turning to `ClC(Cl)C(Cl)(Cl)Cl`, the Potency result was “inactive”.
